Screens from PubChem BioAssay.
Rows were chosen to be rich in hits. Some 19% of all compounds tested hit in one or more screens of this group.
ELG1 DNA repair: ELG1-dependent DNA repair inhibition; HEK293T ELG1-luciferase reporter, luminescence, 16 h; DNA damage induced by 5-fluorouridine; AID 504467; 330,000 tested, 2.3% active; Potency, µM (series often up to 46.1 µM), inactives show top-dose activity change, negative = inhibition, hits mostly inhibitors; further: potency means the concentration at half of the fitted maximal effect; nearly all actives have a fitted effect of over 55% in size
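5-Fluorouridine DNA damage + compound/DMSO, 2,000 cells/well, 16 h, 37 °C/5% CO2. ONE-Glo, 30 min RT, luminescence. Readout = decrease in reporter signal.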
DT40 TDP1 no CPT: qHTS for Inhibitors of human tyrosyl-DNA phosphodiesterase 1 (TDP1): qHTS in cells in absence of CPT; DT40 Tdp1-/- hTDP1 cells, no CPT, ATP luminescence, 48 h; Potency, µM (series often up to 46.2 µM), without a hit: at the top dose activity change, negative = growth inhibition, most hits filed as inhibitors; 420,000 tested, 15% active; AID 686978, 2013; further: potency means the concentration at half of the fitted maximal effect; nearly all actives have a fitted effect of over 55% in size
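Compound effects on proliferation are scored in DT40 Tdp1-/-;hTDP1 cells in the absence of CPT. ATP levels (CellTiter-Glo luminescence) are recorded after a ≥48 hr, 37 °C incubation.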
HT1080 IDH1KD tx: kills HT-1080 cells with IDH1 knockdown; Potency, µM (titrated, usually from 46.1 µM), inactives show at the top dose activity, negative = toxicity, actives largely listed as cytotoxic; 360,000 tested, 2% active; HT-1080 IDH1 knockdown viability, ATP luminescence, 48 h;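 further: potency means the concentration at half of the fitted maximal effect; 0% = DMSO wells and -100% = cell-free medium wells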
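Knockdown cells (IDH1KD HT-1080) received compounds 2 h after plating at 750 cells/well and were kept 48 h at 37 °C in 5% FBS RPMI. A CellTiter-Glo luminescence read gave % activity for curve fitting.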
IL-1B inflam inh: inflammasome signaling inhibition, IL-1 beta readout. THP-1 LPS/ATP IL-1B secretion, AlphaLISA, 16 h; hits give low values. activity change, % at 57.5 µM. 360,000 tested, 4.7% active. AID 743279; in the data active means activity change below about -50%; inconclusive means mostly about -30% to -49%
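Secreted IL-1B measured by AlphaLISA bead assay after 16 h compound exposure of THP-1 cells; compounds (final up to 57.5 uM) added 1 h before LPS (250 ng/mL) and ATP (1.25 mM) stimulation; lower signal means less secretion.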
HT1080-NT tox: kills 2HG-producing HT-1080-NT fibrosarcoma cells; Potency, µM (titrated, usually from 46.1 µM), for inactives: at the top dose activity, negative = less viability, hits mostly cytotoxic; HT-1080-NT fibrosarcoma viability, CellTiter-Glo ATP luminescence, 48 h; AID 686970; 360,000 tested, 1.6% active;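 further: NT is the 2HG producing partner of a matched IDH1 knockdown line; potency means the concentration at half of the fitted maximal effect; 0% = DMSO-treated cells and -100% = media-only wells without cells; nearly all actives have a fitted effect of over 55% in size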
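Toxicity toward the 2HG-producing NT line was scored as %Activity, normalised to DMSO and no-cell wells, from CellTiter-Glo luminescence after 48 hours' treatment.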
TDP1 cell CPT: DT40-hTDP1 cell growth loss with CPT. Potency, µM (doses to about 46.2 µM), for the others: top-dose activity change, negative = growth inhibition, hits mostly inhibitors. chicken DT40 Tdp1-/-;hTDP1 cells + 20 nM CPT, ATP luminescence, 48 h. 420,000 tested, 12% active. AID 686979; further: potency means the concentration at half of the fitted maximal effect; nearly all actives have a fitted effect of over 55% in size
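Chicken DT40 Tdp1-/- cells complemented with human TDP1, 400 cells/well, exposed to compounds plus 20 nM camptothecin for at least 48 h at 37 C; viability read as ATP content by CellTiter-Glo luminescence.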
An asterisk follows results filed as active. Unless noted, the call rests on the fitted dose curve; in most records, active means well fitted curve in the direction sought with a large enough effect; inconclusive means small, poorly fitted or top-dose-only effect, or another doubt; inactive means no such curve, though single readings can be large; an effect the other way counts as inactive or inconclusive. Unless noted, on the % scale 0 is the no-effect control and ±100 the full control effect.

`O=C1CCCCC1C(O)(C(=O)c1ccccc1)c1ccccc1` (stereo unspecified) gave DT40 TDP1 no CPT inconclusive, HT1080 IDH1KD tx -27.8%, IL-1B inflam inh -23.5, HT1080-NT tox -15.7% and TDP1 cell CPT 1.1%.
`O=C1C2C3C=CC(C4CC34)C2C(=O)N1/N=C/c1ccc(-c2ccc([N+](=O)[O-])cc2)o1` (stereo unspecified) gave ELG1 DNA repair -13.3%, DT40 TDP1 no CPT inconclusive, HT1080 IDH1KD tx -5.7%, IL-1B inflam inh 0.0, HT1080-NT tox -0.6% and TDP1 cell CPT inconclusive.
Screening Cc1c(/C=N\NC(=O)C2COc3ccc(C(C)(C)C)cc3O2)c2ccccc2n1C (stereo unspecified) returned ELG1 DNA repair inconclusive, DT40 TDP1 no CPT inconclusive, HT1080 IDH1KD tx -0.8%, IL-1B inflam inh -18.5, HT1080-NT tox -3.8% and TDP1 cell CPT inconclusive.
`O=C(COC(=O)c1ccc(OC(F)F)cc1)NCC1CCCO1` (stereo unspecified) gave DT40 TDP1 no CPT -19.4%, HT1080 IDH1KD tx 8.6%, IL-1B inflam inh -5.0, HT1080-NT tox 5.2% and TDP1 cell CPT -0.9%.
`COc1ccc(C)cc1NC(=O)CN1C(=O)COc2ccc(S(=O)(=O)N3CCCCCC3)cc21` gave ELG1 DNA repair -31.1%, DT40 TDP1 no CPT inconclusive, HT1080 IDH1KD tx -6.9%, IL-1B inflam inh -54.2*, HT1080-NT tox -11.8% and TDP1 cell CPT inconclusive.
For Cc1cc(C)c(C)c(C(=O)CSc2nnc(-c3ccc4[nH]c(C)c(C)c4c3)o2)c1C the results were ELG1 DNA repair 16.4µM*, DT40 TDP1 no CPT inconclusive, HT1080 IDH1KD tx 6.1%, IL-1B inflam inh inconclusive, HT1080-NT tox 2.9% and TDP1 cell CPT inconclusive.
COc1cc(C2C(C(=O)c3ccc(C)o3)=C(O)C(=O)N2c2cc(C)on2)ccc1OCc1ccccc1 (stereo unspecified) was read as ELG1 DNA repair inconclusive, DT40 TDP1 no CPT 29.1µM*, HT1080 IDH1KD tx 1.0%, IL-1B inflam inh 8.6, HT1080-NT tox -0.2% and TDP1 cell CPT inconclusive.
For COc1ccc(CN2CCN(Cc3cccn3-c3ncccn3)CC2CCO)c(C)c1C (stereo unspecified) the results were ELG1 DNA repair -11.6%, DT40 TDP1 no CPT 9.2µM*, HT1080 IDH1KD tx inconclusive, IL-1B inflam inh -10.9, HT1080-NT tox inconclusive and TDP1 cell CPT inconclusive.
Screening CCc1ccc(NC(=O)CSc2nc(NS(=O)(=O)c3ccccc3)cc(=O)[nH]2)cc1 returned ELG1 DNA repair 9.6%, DT40 TDP1 no CPT 16.4µM*, HT1080 IDH1KD tx inconclusive, IL-1B inflam inh -55.4*, HT1080-NT tox inconclusive and TDP1 cell CPT 25.9µM*.
CCn1ncc([C@@H]2C[C@H]3CN(Cc4cccc(Cl)c4)C(=O)[C@]34CCCN24)c1C was read as ELG1 DNA repair -2.9%, DT40 TDP1 no CPT -28.1%, HT1080 IDH1KD tx -5.0%, IL-1B inflam inh inconclusive, HT1080-NT tox -7.8% and TDP1 cell CPT inconclusive.
For O=C(Cn1c2ncccc2c(=O)n1-c1ccccc1)Nc1ccc(F)c(F)c1 the results were DT40 TDP1 no CPT -13.5% and TDP1 cell CPT -11.2%.
Screening CCCCOCCCNC(=O)C[C@@H]1C[C@@]2(C(=O)OC)CCCCC=C2N(Cc2ccccc2)C1=O returned DT40 TDP1 no CPT 13µM*, HT1080 IDH1KD tx 13.3%, IL-1B inflam inh -8.1, HT1080-NT tox -0.3% and TDP1 cell CPT 18.4µM*.
`O=c1[nH]c2cc(C(F)(F)F)c(N3CCOCC3)cc2n(CP(=O)(O)O)c1=O` gave DT40 TDP1 no CPT -1.2% and TDP1 cell CPT 0.0%.
